High-throughput results: PubChem BioAssay, several laboratories
CYP2C9 act: activators of human CYP2C9; P11712; recombinant CYP2C9, luciferin-H conversion, luminescence; stronger effect = higher value; factor 1 = untreated enzyme, 0 = blocked; activation factor at 5 µM; actives 1.4% (n = 96,000); AID 1024;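 active = activation factor of 2 or more for CYP2C9 at a 5 µM dose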
Target sequence (P11712 whole entry, looked up): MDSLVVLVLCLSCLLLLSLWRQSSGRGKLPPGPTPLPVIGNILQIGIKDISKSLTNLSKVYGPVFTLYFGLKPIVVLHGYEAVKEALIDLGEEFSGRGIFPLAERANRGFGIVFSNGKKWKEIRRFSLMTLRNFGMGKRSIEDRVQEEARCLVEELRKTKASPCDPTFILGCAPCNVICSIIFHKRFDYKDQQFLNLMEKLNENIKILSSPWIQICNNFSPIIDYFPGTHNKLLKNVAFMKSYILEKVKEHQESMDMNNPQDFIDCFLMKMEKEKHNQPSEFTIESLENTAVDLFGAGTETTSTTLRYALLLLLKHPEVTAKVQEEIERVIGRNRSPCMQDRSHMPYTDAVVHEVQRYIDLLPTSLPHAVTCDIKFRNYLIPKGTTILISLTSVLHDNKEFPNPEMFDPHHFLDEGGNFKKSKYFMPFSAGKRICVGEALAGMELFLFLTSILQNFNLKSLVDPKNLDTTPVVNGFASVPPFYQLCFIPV
CYP2C19 activ: cytochrome P450 2C19 (human) activation; recombinant CYP2C19, luciferin-H EGE luminescence; stronger effect = higher value; 0 = fully inhibited enzyme, 1 = untreated enzyme; activation factor at 5 µM; 96,000 tested, under 10 active;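 active = activation factor of at least 2 at 5 µM in the primary screen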
E-sel TNF inh: TNF alpha driven E-selectin expression inhibition; HUVEC TNFa-induced E-selectin immunofluorescence, high content; inhibition, % at 2 µM; actives 0.71% (n = 120,000);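 active = inhibition above the batch mean plus 3 SD, and confirmed as a hit on visual image review, cut at about 43% in these data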
CYP2C9 inhib: blocks human cytochrome P450 2C9; P11712; actives 20% (n = 96,000); inhibition, % at 5 µM; CYP2C9 Supersomes, luciferin-H conversion, luminescence;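 active = blocking of liver enzyme CYP2C9 beyond about 50% at 5 µM, limit read from the data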
CYP2C19 inhib: inhibitors of human CYP2C19. P33261. CYP2C19 Supersomes, luciferin-H EGE luminescence, 30 min. inhibition, % at 5 µM. actives 21% (n = 96,000). AID 778;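 active = CYP2C19 inhibition above a set limit at 5 µM in the primary screen, cut at about 50% in these data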
cytoskel mod: modifiers of cytoskeleton assembly. inhibition, % at 2 µM. AID 836. actives 0.18% (n = 91,000). HUVEC TNFa F-actin phalloidin imaging, high content;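 active = inhibition above the batch mean plus 3 SD and confirmed as a hit by visual image inspection, cut at about 30% in these data, passing the limit was not always enough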
Large screens that a line does not name were inactive. Rows were chosen to be rich in hits. Some 22% of all compounds tested hit in one or more screens of this group.

COc1ccc(-c2cc(C(=O)OCC(=O)NC(C)C)c3ccccc3n2)cc1	none (no result: CYP2C9 act, CYP2C19 activ, CYP2C9 inhib, CYP2C19 inhib, cytoskel mod)
O=C(CSCC(=O)N1CCN(c2ccccc2)CC1)Nc1nc(-c2ccc(Cl)s2)cs1	CYP2C9 inhib 61 (no result: E-sel TNF inh)
O=C1NN(c2ccccc2)C(=O)/C1=C\c1cccc(OC(=O)c2cccs2)c1	CYP2C9 inhib 95.8, CYP2C19 inhib 51.9
CCN1CCCc2cc(CN(CCN3CCOCC3)C(=O)Nc3ccc(C)c(C)c3)ccc21	CYP2C19 inhib 57
Cc1cc(C)n(C(=O)C(C)N2C(=O)c3ccccc3C2=O)n1 (stereo not drawn)	none (no result: cytoskel mod)
O=C(c1n[nH]c2c1CCCC2)n1ccnc1	CYP2C9 inhib 52 (no result: cytoskel mod)
CCCCn1c(SCC(=O)NC(=O)NCc2ccco2)nc2cc(S(N)(=O)=O)ccc21	none (no result: E-sel TNF inh)
Cn1cc(CCNC(=O)CCc2nnc(CCCCc3ccccc3)o2)cn1	none (no result: CYP2C9 act, CYP2C19 activ, CYP2C9 inhib, CYP2C19 inhib, cytoskel mod)
O=C(OCn1ncc(Cl)c(Cl)c1=O)c1cccc(C(F)(F)F)c1	E-sel TNF inh 71, CYP2C19 inhib 66
COc1ccc(CN2C(=O)c3cccnc3C2Nc2ccc(C)cc2)cc1 (stereo not drawn)	CYP2C9 inhib 63, CYP2C19 inhib 63
CN1CCN(c2ccccc2NC(=O)c2cc(Br)ccc2Cl)CC1	none
COCCn1c(SCc2nc3ccccc3s2)nc2ccccc21	CYP2C9 inhib 86, CYP2C19 inhib 100 (no result: E-sel TNF inh)
COc1ccc(-c2nnn(CC(=O)N3CCN(c4ccccc4OC)CC3)n2)cc1	none (no result: CYP2C9 act, CYP2C19 activ, CYP2C9 inhib, CYP2C19 inhib)
CCCNC(=O)c1cc(-c2ccc(Br)cc2)on1	none (no result: E-sel TNF inh)
Cc1cc(C(F)(F)F)n2nc(-c3cnn(C)c3C(F)(F)F)c(Cl)c2n1	CYP2C9 inhib 72.1, CYP2C19 inhib 51.2
Cc1ccccc1C1CC(c2ccc(Br)cc2)Nc2nc(N)nn21 (stereo not drawn)	none (no result: CYP2C9 act, CYP2C19 activ, E-sel TNF inh, CYP2C9 inhib, CYP2C19 inhib)
CCN(CC)CCCn1c(C)cc2c(c1=O)C(c1ccc(OC)c(OC)c1OC)C(C#N)=C(N)O2 (stereo not drawn)	none (no result: CYP2C9 act, CYP2C19 activ, CYP2C9 inhib, CYP2C19 inhib, cytoskel mod)
Cc1cc(C)n2nc(-c3cnn(C)c3C(F)(F)F)c(Cl)c2n1	none
C=CCn1c(SCC(=O)Nc2cc(C)ccc2OC)nnc1-c1ccco1	CYP2C19 inhib 98.2
COc1ccc(CNC(=O)CN(Cc2ccccc2)C(=O)c2csnn2)cc1	none
O=C(OCC(=O)c1ccc[nH]1)c1ccc(S(=O)(=O)N2CCCCCC2)cc1	none
CCOC(=O)Cc1csc(NC(=O)c2cc3c(s2)CCCC3)n1	CYP2C9 inhib 64
COc1ccc(-n2c(Cc3cccn3C)nnc2SCC(=O)Nc2nccs2)cc1	CYP2C9 inhib 58, CYP2C19 inhib 78 (no result: cytoskel mod)
O=C(Cn1c2c(sc1=O)C1c3ccccc3OCC1CS2)Nc1ccc(Cl)cc1 (stereo not drawn)	none (no result: CYP2C9 act, CYP2C19 activ, CYP2C9 inhib, CYP2C19 inhib, cytoskel mod)
Oc1ccc(-c2nc3ccccn3c2NCc2ccco2)cc1	CYP2C9 inhib 77.4
CCOC(=O)N1CCC(NC(=O)CC(NS(=O)(=O)c2ccc(Cl)cc2)c2ccco2)CC1 (stereo not drawn)	CYP2C9 inhib 53.8, CYP2C19 inhib 59.7 (no result: cytoskel mod)
O=C(CSc1nc2ccccc2c(=O)n1NC(=O)Cc1ccccc1)NCCc1ccccc1	CYP2C9 inhib 93.9
COC(=O)c1ccccc1NC(=O)C1COc2ccccc2O1 (stereo not drawn)	CYP2C19 inhib 90
O=C(/C=C/c1ccccc1)N1CCC(Cc2ccccc2)CC1	E-sel TNF inh 92
Cn1c(-c2cccc(Br)c2)cnc1NCc1cccnc1	CYP2C9 inhib 64, CYP2C19 inhib 77
CCS(=O)(=O)c1ccc2oc(Nc3ccc(C(C)C)cc3)nc2c1	E-sel TNF inh 64 (no result: cytoskel mod)
COc1ccc(C)cc1-n1nnnc1SCC(=O)Nc1cc(C)on1	none (no result: CYP2C9 act, CYP2C19 activ, CYP2C9 inhib, CYP2C19 inhib, cytoskel mod)
COc1ccc(-c2cc(C(F)(F)F)n3nc(C(=O)NCCCn4ccnc4)cc3n2)cc1	CYP2C9 inhib 97.8, CYP2C19 inhib 82.7
CCOC(=O)c1cnc2nc(SC)nn2c1N	none (no result: CYP2C9 act, CYP2C19 activ, CYP2C9 inhib, CYP2C19 inhib, cytoskel mod)
O=C(CSc1ncn[nH]1)Nc1ccccc1Sc1ccccc1	CYP2C19 inhib 87
O=C(c1cccc(F)c1)N1CCN(c2cccc(Cl)c2)CC1	CYP2C9 inhib 85.7, CYP2C19 inhib 94.2
O=S(=O)(NCc1cccnc1)c1ccc(Cl)c(Cl)c1	none (no result: CYP2C9 act, CYP2C19 activ, CYP2C9 inhib, CYP2C19 inhib)
COc1ccc(OC)c(C2C(C(N)=O)=C(C)Nc3nc(CCCO)nn32)c1 (stereo not drawn)	none (no result: E-sel TNF inh)
FC(F)(F)c1cc(-c2ccc(Cl)cc2)nc(NCc2cccnc2)n1	none
CC(C)(C)c1ccc(OCCCC(=O)NC2=NCCS2)cc1	CYP2C19 inhib 64.8
COc1ccc(S(=O)(=O)N2CCC(=O)N2)cc1	none
O=C(Cn1nc(C(F)(F)F)c2c1CCCC2)NCc1ccco1	CYP2C9 act 2.1, CYP2C19 inhib 55.7
COc1cc(S(=O)(=O)n2nnc3ccccc32)c(OC)cc1Cl	none (no result: CYP2C9 act, CYP2C19 activ, CYP2C9 inhib, CYP2C19 inhib)
CC1CC(C)CN(C(=O)CSCC(=O)Nc2nc(-c3cccs3)cs2)C1 (stereo not drawn)	CYP2C9 inhib 84 (no result: cytoskel mod)
CCOc1ccc(C2=NNC(c3cccs3)=Nc3ccc(OCC)cc32)cc1	CYP2C9 inhib 52.8
Cc1ccc2nc(NC(=O)CSCC(=O)OCC(=O)c3ccccc3)sc2c1	none (no result: CYP2C9 act, CYP2C19 activ, CYP2C9 inhib, CYP2C19 inhib, cytoskel mod)
COc1ccc(NC(=O)CN2CCN(C3c4ccccc4-c4ccccc43)CC2)cc1	CYP2C9 inhib 95, CYP2C19 inhib 59
CS(=O)(=O)N(CC(=O)N1CCN(Cc2ccc3c(c2)OCO3)CC1)Cc1ccc(Cl)cc1	CYP2C9 inhib 61.6
Cc1cc(=O)oc2cc(OCC3CC(c4ccc(Cl)cc4)=NO3)ccc12 (stereo not drawn)	CYP2C19 inhib 51.2
O=C(NCc1cccnc1)c1cc(S(=O)(=O)N2CCCCC2)ccc1Cl	CYP2C9 inhib 93.8, CYP2C19 inhib 80.1
CCOC(=O)C1CCN(S(=O)(=O)c2ccc3[nH]c(=O)oc3c2)CC1	CYP2C19 inhib 56.3 (no result: E-sel TNF inh)
Cc1ccccc1Cn1cc(/C=N/n2cnnc2)c2ccccc21	CYP2C9 inhib 74, CYP2C19 inhib 91
CCCCn1c(SCC(=O)N2CCCc3ccccc32)nc2c1c(=O)n(C)c(=O)n2C	CYP2C9 inhib 63
O=C1c2ccccc2CCC12N=NCC2c1ccc(Cl)cc1 (stereo not drawn)	CYP2C19 inhib 84
Cc1ccc(Nc2c3c(nc4ncnn24)CC(C)CC3)cc1 (stereo not drawn)	none
O=C1c2ccccc2S(=O)(=O)N1CC1CC(c2ccc(Cl)cc2)=NO1 (stereo not drawn)	none (no result: CYP2C9 act, CYP2C19 activ, CYP2C9 inhib, CYP2C19 inhib, cytoskel mod)
CCOc1ccc(NC(=S)N=Nc2c(O)[nH]c3ccccc23)cc1	none (no result: CYP2C9 act, CYP2C19 activ, CYP2C9 inhib, CYP2C19 inhib, cytoskel mod)
CC1=C(C(=O)Nc2ccccn2)C(c2ccccc2)n2ncnc2N1 (stereo not drawn)	none (no result: E-sel TNF inh)
Cc1nn(-c2ccccc2)c(C)c1CN	none (no result: CYP2C9 act, CYP2C19 activ, CYP2C9 inhib, CYP2C19 inhib, cytoskel mod)
Cc1ccc(OCC(=O)Nc2ccccc2N2CCCC2)c(C)c1	none (no result: CYP2C9 act, CYP2C19 activ, CYP2C9 inhib, CYP2C19 inhib, cytoskel mod)
COc1ccccc1CC(=O)N1CCN(c2ccccn2)CC1	CYP2C19 inhib 58
c1ccc(CCNC2=NCCCS2)cc1	none (no result: E-sel TNF inh)
COC(=O)c1sccc1NC(=O)c1ccncc1	none
COCCCNC(CC(=O)Nc1ccccc1C(=O)OC)C(=O)O (stereo not drawn)	E-sel TNF inh 60 (no result: CYP2C9 act, CYP2C19 activ, CYP2C9 inhib, CYP2C19 inhib)
O=C(Nc1cccc2ccccc12)N1CC=CCC1	none (no result: cytoskel mod)
NC(=O)CC[C@@H]1NC(=O)[C@@H]2CCCN2C(=O)c2cc([N+](=O)[O-])cc(I)c2NCCC[C@@H](C(=O)NC(CC(=O)O)C(N)=O)NC1=O (stereo partly drawn)	none (no result: CYP2C9 act, CYP2C19 activ, CYP2C9 inhib, CYP2C19 inhib, cytoskel mod)
